About 8,600 (12%) of roughly 69,000 compounds showed an effect of 50% or more. This is one part of a sample in which strong results are shown more often than they occur.
Each compound was assayed on Plasmodium berghei (assay: Screen against P. berghei liver stage (PbLuc), transformed with Luciferase, at 10uM). Conditions: tested at 10 uM.
Format: functional, HepG2

Structure (SMILES)	INHIBITION
COc1cccc2c1OCC(C(=O)N1Cc3ccccc3C1)C2 (stereo not drawn)	44.8%
CC(C)NS(=O)(=O)c1cc(C(=O)O)cc(-c2ccccc2F)c1	-108%
CN(C)C(=O)c1ccc(-c2cscn2)cc1	14.6%
CCS(=O)(=O)N1CCOC2(CCCN(c3cnccn3)C2)C1 (stereo not drawn)	-7.59%
COc1cccc(C(CO)NC(=O)Cc2cccc(C)c2)c1 (stereo not drawn)	53.4%
CC(NC(=O)N1CCCN(CC(F)F)CC1)c1ccco1 (stereo not drawn)	62.3%
Cc1cccc(CN2CCc3ncnc(N4CCOCC4)c3CC2)n1	-9.86%
COCC1CN(CC2CC2)Cc2nn(CC3CC3)cc21 (stereo not drawn)	56.7%
COCCN(CCN(C)C)C(=O)NC1CCc2ccccc2C1 (stereo not drawn)	-65.3%
CCCc1nc(CN2CCOC(Cn3cccn3)C2)no1 (stereo not drawn)	-43.5%
Cc1nc(CN2CCc3ncnc(C)c3CC2)cs1	56.3%
OC(COCc1cccs1)Cn1cc(Cl)cn1 (stereo not drawn)	75.2%
Cc1nc(CN2CCc3ncnc(C4CC4)c3CC2)cs1	15.9%
CN(C)c1ccc(CNC(=O)NCCc2ccccn2)cn1	-22.9%
Cc1c(CN2CCc3[nH]cnc3C2C2CC2)[nH]c2ccc(F)cc12 (stereo not drawn)	65.7%
Cc1nnc(NC(=O)NCc2ccc(OC(C)C)nc2)s1	21.5%
CCCc1nnc(NCCn2nc(C)c(Cl)c2C)o1	13.7%
Cc1noc(CNc2ccccc2N2CCCCC2)n1	4.1%
O=C(CN1CC(c2nc(C3CC3)no2)C1)N1CCOCC1	29.7%
OC(c1ccccc1)C1CCN(Cc2csc(-c3ncccn3)n2)CC1 (stereo not drawn)	59.8%
Cc1ccc(NC(=O)Nc2c(O)c3ccccc3oc2=O)cc1	41.6%
CN(Cc1n[nH]c2c1CCC2)C(=O)c1cc(-c2cccn2C)n[nH]1	-7.53%

Structure (SMILES)	INHIBITION
Cc1ccc(-c2noc(C(C)NS(C)(=O)=O)n2)cc1 (stereo not drawn)	1.8%
CN(C)CC(=O)N1CCc2onc(Cn3cccn3)c2C1	33.4%
O=c1ccc(-c2cccs2)nn1CN1CCOC(c2ccccc2)C1 (stereo not drawn)	-16.5%
COCCN1C(=O)CCC12CCCN(C(=O)CC1CC1)CC2 (stereo not drawn)	-15.9%
O=C(C1CCOCC1)N1CCC2(CC1)CN(c1ccsc1)C(=O)CO2	74.2%
O[C@H]1CN(Cc2cc3ccccc3o2)CC[C@@]12CCCO2	15.9%
CCN1CCO[C@@H]2CN(C(=O)c3ccc4[nH]ccc4c3)CC[C@@H]2C1	52.1%
CCc1oc(C(=O)N2CCC(N(CC)C(C)=O)C2)cc1CN(CC)CC (stereo not drawn)	19.4%
CNC(=O)[C@H]1CC[C@@H]2[C@@H](CCN2C(=O)N(C)C)O1	15.7%
CCOc1cccc(C(=O)Nc2ccn(CC)n2)c1	-35.4%
CSCC(=O)NS(=O)(=O)c1ccc2c(c1)OCCO2	8.315%
N#Cc1ccc(NCCCOCC2CCCO2)c(F)c1 (stereo not drawn)	6.02%
CN(c1ccc(-c2nc(C3CC3)no2)cn1)C1CCOCC1	-99.6%
CN1CCC(N(Cc2ccco2)S(=O)(=O)c2ccc(Cl)cc2)CC1	27.9%
CN(Cc1csc(-c2cccs2)n1)Cc1cccnc1N	55.9%
COC(=O)c1ccc(N2CCN(C(=O)c3ccncc3)C(C)C2)cc1 (stereo not drawn)	27.1%
Cc1nnc(C(C)N(C)Cc2c(C)nn(-c3ccccc3C)c2C)o1 (stereo not drawn)	59.2%
O=C1CN(c2ccc(CNC(=O)NCc3ccoc3)cc2)CCN1	-22.9%
O=C(NCCn1nc(C2CCNC2)c2cccnc21)c1ccccc1 (stereo not drawn)	-11.7%
O=C(CO)N1C[C@H]2CN(Cc3cccc(F)c3)C(=O)[C@H]2C1	40.4%
COCC1(C(=O)N[C@H]2CN(c3ccnc(C)c3)C[C@@H]2C2CC2)CCC1	51.3%
CC(=O)N1Cc2ccccc2OC2(CCN(C(=O)C3CC3)CC2)C1	37.8%

Structure (SMILES)	INHIBITION
Nc1nc(CN2CCCC2Cn2cncn2)nc2ccccc12 (stereo not drawn)	-26.22%
O=C1N(CCO)CCCC12CCN(Cc1noc(C3CCCC3)n1)C2 (stereo not drawn)	22.7%
CC(NC(=O)CN(C)C(C)C)c1ccc(Oc2cccnc2)c(F)c1 (stereo not drawn)	23.5%
O=C(Nc1cnccn1)[C@@H]1COC[C@H]2CN(C3CCC3)C[C@H]21	24.9%
CC(=O)N1CCc2cc(Cl)cc(Cl)c2C1	37.7%
CN(C)C(=O)c1cnc2n1CCN(Cc1cccc(C#N)c1)C2	33.4%
CC(=O)N(C)c1nc(Cn2nnnc2C(C)(C)C)cs1	24.2%
CCn1ccc(C(=O)N2CCCN(Cc3ccccc3F)CC2)cc1=O	73.4%
Cc1noc(C)c1CN(C)C(C)c1cccs1 (stereo not drawn)	46.4%
c1cnc(N2CCO[C@H]3CN(Cc4cc[nH]n4)C[C@H]32)cn1	-15.3%
c1cncc(OCc2noc3c2CN(Cc2ccco2)CC3)c1	38.5%
c1ccc(C(CC2CN(Cc3ncc[nH]3)CCO2)c2ccccc2)cc1 (stereo not drawn)	43.9%
CC(C)(C)n1ncc2c1CCCC2NCc1ccc2ncccc2c1 (stereo not drawn)	72.8%
CC(C)C(c1cccnc1)N(C)C(=O)Cc1c(F)cccc1F (stereo not drawn)	41.8%
Cc1ccc2c(c1)CN(C(=O)c1ccncc1)C(CN(C)C)CO2 (stereo not drawn)	-23.8%
Cc1cccc(NC(=O)[C@@H]2CCCN2Cc2ccccc2C#N)n1	0.342%
CC(C)CCOCCNC(=O)Nc1ccc(F)c(C(N)=O)c1	-25.9%
O=C(C[C@@H]1COC[C@H]2CN(Cc3cccnc3)C[C@@H]12)N1CCCC1	-11.6%
CCc1nc(CN2CCCN(c3nccs3)CC2)no1	22.5%
c1coc(-c2noc(CN3CCCC3Cn3cncn3)n2)c1 (stereo not drawn)	31.8%
CC[C@@H](CO)Nc1nccc(-c2cnc3sc(C)cn3c2=O)n1	11.5%
Cc1cnn(CC(C)NCc2nc(-c3ccsc3)oc2C)c1 (stereo not drawn)	-7.31%

Structure (SMILES)	INHIBITION
Cn1cc([C@@H]2CN(S(C)(=O)=O)C[C@H]2N)c2ccncc21	-10.795%
CCn1ccc(CN(C)C(=O)CSc2nnc(N)s2)n1	22.6%
Cc1nn(C)c(C)c1C1CCCN1C(=O)Cc1cn2ccsc2n1 (stereo not drawn)	21.1%
CC(C)NC(=O)C1CN(C(=O)Nc2ccc(F)cc2)CC12CCOCC2 (stereo not drawn)	14.8%
CN1CCN(C(=O)[C@H]2CC[C@@H]3[C@@H](CCN3Cc3ccsc3)O2)CC1	52%
CC(CN1CCOCC1)NC(=O)NCCc1ccc(Cl)s1 (stereo not drawn)	53.4%
Nc1nccc(-c2c[nH]nc2C2CCCCC2)n1	41.2%
CNc1ccc(CC2CCCN(Cc3c[nH]cn3)C2)nn1 (stereo not drawn)	36.9%
CCN(CC)C1COc2c(cc(Br)c(C)c2Br)C1=O (stereo not drawn)	5.56%
CCc1nccn1C1CCCN(C(=O)Cc2cn3ccsc3n2)C1 (stereo not drawn)	-23.9%
O=C1CCC2(CCNCC2)CN1Cc1nncn1CCc1ccccc1	0.348%
CC(c1ccncc1)N(CCN(C)C)C(=O)Nc1ccc(Cl)cc1 (stereo not drawn)	8.49%
NC(=O)CC1CC2(CCNCC2)c2cc(F)ccc21 (stereo not drawn)	59.3%
CC(C)N1CCC(CC(=O)NC(C(=O)O)c2ccc(F)cc2)CC1 (stereo not drawn)	33.9%
CCC(C)N(Cc1cccnc1)Cc1cc2c(cc1OC)OCO2 (stereo not drawn)	-19.8%
O=C(c1ccno1)N1CC[C@@H]2O[C@@H](COCCN3CCCC3)CC[C@@H]21	28.4%
CCOC(=O)[C@@H]1[C@@H](c2ccccc2)CN2CCN(C(=O)N(C)C)C[C@H]12	32.1%
O=C(CN(C1=NCCCC1)c1ccccc1)c1ccc2c(c1)OCCO2	33.3%
O=C(CCCn1cccn1)N1CCCC(n2cncn2)C1 (stereo not drawn)	12.9%
Cc1ccc(NC2CCN(C(=O)c3c(C)nn(C)c3Cl)CC2)nn1	1.45%
Cc1ccc(N2CC3(COCCN(Cc4ccncc4)C3)OCC2=O)s1 (stereo not drawn)	-36%
CCc1nc2c(s1)C(N(C)C(C)=O)CCC2 (stereo not drawn)	6.33%

Structure (SMILES)	INHIBITION
O=C(c1cccc(-c2ccc(F)cc2)c1)N1CCCC(O)(CO)CC1 (stereo not drawn)	-122%
CCO[C@@H]1CC[C@H]2[C@H]1OCCN2CC1CCOCC1	27.6%
COCCN1CCC2(COCc3cnc(N(C)C)nc32)C1 (stereo not drawn)	-6.23%
Cc1cc(N2CCC(Cc3ccccc3)CC2)nc(-c2ccncc2)n1	71.3%
N#Cc1cccnc1NCc1ccc(S(=O)(=O)NCC2CCCO2)cc1 (stereo not drawn)	55.6%
CC(=O)c1c(O)n(C)c2ccc(C)cc12	-10.5%
O=C(Cc1ccc2c(c1)CCO2)N1CCCC1Cn1cccn1 (stereo not drawn)	31.6%
Cc1nc(C(=O)N2CCCC(c3nc(C(C)C)cs3)C2)c[nH]1 (stereo not drawn)	8.12%
Cc1nc(C)n(CC2CCCN(Cc3nnc(-c4ccco4)o3)C2)n1 (stereo not drawn)	-0.79%
OCCOc1ccc(NCc2cccc3cccnc23)cn1	-37.7%
CCCC(=O)NCc1cc(Br)c(OC)c(OC)c1	-26.1%
COc1ccc(C(=O)N(C)Cc2ncc(C)c(OC)c2C)c(OC)c1	1.11%
COCc1cncc2c1CCN(C(=O)c1ccc(C#N)cc1)C2	5.89%
O=C(c1ccco1)N1CC[C@@H]2O[C@H](COCCN3CCCC3)CC[C@@H]21	24.1%
CC1(C)CNC(=O)c2nc(-c3ccccc3)[nH]c2C1	18.8%
CC[C@@H]1N(Cc2ccncc2)CCC[C@]12CCC(=O)N2CCOC	25.3%
CCOC1COC2(CCN(Cc3ccc(C)cc3)CC2)C1 (stereo not drawn)	17.4%
CCOCC(=O)Nc1cccc(Oc2ccccn2)c1	-13.4%
CC(C)N1CCCC(Cc2cncc(Br)c2)CC1 (stereo not drawn)	51.5%
CC(C)NC(=O)CC1CC2(CCN(S(C)(=O)=O)CC2)c2ccccc21 (stereo not drawn)	18.5%

From ChEMBL document CHEMBL4513216, “Probing the Open Global Health Chemical Diversity Library for Multistage-Active Starting Points for Next-Generation Antimalarials” (ACS Infect Dis, 2020)
